# The full ranking holds about 33,000 sequences; the median of “E-score (-0.5 to 0.5)” is about -0.013, and the highest 2% start at about 0.3. The sample holds the highest values, similar sequences and a random draw of the others, so the mix is not that of the screen.
# Biological target: T1, Msn1 (UniProt P22148)
# T1 sequence: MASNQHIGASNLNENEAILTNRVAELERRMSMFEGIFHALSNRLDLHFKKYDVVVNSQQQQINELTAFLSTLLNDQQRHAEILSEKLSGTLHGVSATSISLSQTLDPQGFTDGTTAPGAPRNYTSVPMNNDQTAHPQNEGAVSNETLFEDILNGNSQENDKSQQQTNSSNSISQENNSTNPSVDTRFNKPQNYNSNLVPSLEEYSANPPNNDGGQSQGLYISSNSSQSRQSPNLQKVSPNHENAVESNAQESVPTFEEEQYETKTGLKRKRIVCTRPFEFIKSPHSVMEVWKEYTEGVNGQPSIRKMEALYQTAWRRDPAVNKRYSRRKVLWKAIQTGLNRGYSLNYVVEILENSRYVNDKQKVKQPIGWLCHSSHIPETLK
# Assay: PBM E-score (8-mer binding enrichment) (E-score (-0.5 to 0.5)); higher = stronger / more preferred TF binding
# Settings: protein concentration: 200 nM; construct: GST-full length
# Outline: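 Detection of bound protein used fluorescent anti-GST, with scans normalised by masliner. The proteins were GST-tagged yeast transcription factors applied at about 100-200 nM to universal all-10-mer Agilent arrays made double-stranded by primer extension. Each ungapped eight-base word, pooled with its reverse complement, was scored with an E-score from the Universal PBM Analysis Suite.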
row,Sequence,PBM E-score
1,AGTGTCCA,0.219
2,CGTCTAAA,-0.0424
3,CAGAATGA,0.0577
4,CCCAGACA,0.199
5,ACTCCCTG,-0.28
6,GAAATGCC,0.00283
7,ACGCAAGA,0.0419
8,AGACAACT,0.147
9,AGGCAACA,-0.161
10,ACTGAAGC,-0.0558
11,ATTATAAA,0.17
12,CATTGGGG,-0.125
13,CTGTCCCA,0.281
14,GACAAAAC,0.451
15,GAAGGGCC,-0.143
16,CCATGTAC,0.216
17,CCCTCTAC,-0.204
18,CCAGTACG,-0.0732
19,GAACATCC,0.162
20,GCAGAGGC,-0.241
21,CCTGCCAA,-0.125
22,ATAAATGG,0.0876
23,AACAAAGA,0.139
24,ATCGTCCA,-0.0991
25,TCAGGACA,0.461

row,Sequence,PBM E-score
1,AGTTAGAC,0.124
2,GAGAAACC,-0.0447
3,AGTATGTA,-0.0186
4,CCGACATC,0.0379
5,ATAAATTA,0.343
6,GGTCGGTA,0.0288
7,AGGTCCCC,-0.299
8,ACCGCAAG,-0.0142
9,ATATTAAA,0.344
10,ACACAAAA,0.296
11,CATAAAGC,-0.057
12,CATGTCCA,0.463
13,CTTATGTA,0.124
14,CTCCGACA,0.174
15,AACATAAA,0.0678
16,GAGTATGC,-0.0467
17,CCTCTCGA,-0.12
18,GTCCTACA,0.385
19,AAGCAAGG,-0.0227
20,CGATGTCC,0.436
21,ATCGTGCA,0.125
22,GTGGAAAC,0.164
23,ATTGTCAA,0.12
24,ACACATAA,0.217
25,TATTTTGA,0.033

row,Sequence,PBM E-score
1,GGACAACA,0.337
2,CCCTGCAG,-0.245
3,AGTTTTTC,0.0155
4,GCTTGTAC,0.267
5,AAGTCTTG,0.0419
6,CGACAAAC,0.36
7,CACTGCCG,0.0826
8,GTGTCATA,0.292
9,ATGTCAAG,0.217
10,AGACATCC,0.328
11,GTCACGGA,0.308
12,AACATGTA,0.186
13,AAAATTCA,0.308
14,ATGTCCAC,0.446
15,AGGAAACT,0.025
16,CCAAGAAG,-0.0807
17,TTAGATAA,0.0312
18,CGGACACA,0.371
19,CCCGACAC,-0.0956
20,GACTCCCC,-0.207
21,ATTCCGGG,0.14
22,ACAAACGT,0.244
23,TCAGACAA,0.367
24,AACATACC,0.107
25,GTGTGACA,0.17

row,Sequence,PBM E-score
1,GCTTCTTA,-0.0464
2,GCAGACAC,0.203
3,AAACTGCT,-0.222
4,GACAATAC,0.377
5,AATTGGAC,0.342
6,CTCGGACC,0.165
7,GTAAAGTA,0.0255
8,GGACAGAA,0.332
9,AGACATCT,0.29
10,GGATAGAC,-0.0706
11,ACCTTCCA,-0.119
12,CTGGCGTA,-0.252
13,CCTAGACA,0.0613
14,CAGGTTGG,-0.102
15,CTTGTCTA,0.324
16,ATGGACCC,-0.0808
17,AGCTCACC,-0.141
18,TAATGACA,0.307
19,AGCGGACT,-0.229
20,GTCGGGTA,0.0767
21,CATGACAC,0.193
22,AGATGACA,0.157
23,GATGGTCA,-0.0299
24,ACATTGTC,0.411
25,AGAGGAGG,-0.382

row,Sequence,PBM E-score
1,CCTGTCCA,0.156
2,ACTAAAAG,0.0984
3,CTGGACAC,0.29
4,ACCTAAAA,0.0426
5,AAGTACAA,0.306
6,TCAGGAAA,0.0903
7,AATAAAGT,0.209
8,CCGGCCGA,0.106
9,GCGGACAC,0.162
10,CTATTTCC,0.063
11,ATACATAA,0.21
12,AATAATAG,-0.0638
13,TGCGGACA,0.427
14,GCCGGACC,-0.0867
15,GAATGACA,0.34
16,AAATGTCT,0.486
17,ATGCAGTC,-0.186
18,ACAGTCGA,-0.0747
19,AATTCAGG,0.109
20,GAACAGGC,-0.164
21,GCCAAGCA,-0.199
22,ATTTTGTA,0.209
23,CCAATGAC,-0.00959
24,ACCGCGTG,-0.118
25,ATATGGAG,0.12

row,Sequence,PBM E-score
1,ACTCTCCG,-0.11
2,CGTACATA,0.296
3,ATCACAAT,-0.035
4,GCAGGGAC,0.163
5,ATGACATA,0.417
6,AGTCGCTA,-0.0278
7,AGAATGTA,0.167
8,GAGAGTTA,-0.0018
9,CGGATGTA,0.0259
10,ATGTCAGC,0.194
11,GATTAATA,0.143
12,CGCCGGCG,0.204
13,ACATTAAG,0.32
14,GGCGAGGA,-0.0575
15,ACTATGTC,0.292
16,CCAGACAA,0.258
17,AACGAGCT,-0.0712
18,CAACGGAC,0.121
19,AAAGTCCC,0.344
20,CTGGTACC,-0.121
21,AGAGGTTG,-0.182
22,TGAAGACA,0.328
23,GTAAGACA,0.305
24,CAGCTAGC,-0.19
25,ACAAAAGA,0.27

row,Sequence,PBM E-score
1,CCCCATAG,-0.15
2,GGGGGAAC,-0.456
3,CGATTGAC,0.151
4,ATATGTCA,0.401
5,AATGGACT,0.19
6,CACACCCC,-0.293
7,AAAAATAG,0.189
8,ATTAGCAA,0.22
9,AATGCGGA,0.114
10,CGTATCAA,0.0969
11,AGGGCCAT,-0.246
12,CTACAAAC,-0.0616
13,CGTCCCAA,0.218
14,CTTTTGAC,0.0513
15,AATCGAGT,-0.0102
16,CTGCTACC,-0.0604
17,CCCTTACC,-0.181
18,CTCTGTAC,0.0138
19,ACCAGGAA,-0.0403
20,GACAATCC,0.355
21,GAATGTGA,0.076
22,CCAAAATC,0.0937
